20 compounds from PubChem BioAssay can be followed below.

Assay [1] is described as follows: antimalarial activity against Dd2 strain (AID 2302;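 active means growth inhibition above 50% at the single 2 µM test dose, taken to imply half-maximal potency below 2 µM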;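 further: 0% = DMSO untreated growth and 100% = chloroquine plus artemisinin killed control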). The note with it: P. falciparum Dd2 in RBCs, LDH growth readout, 72 h; at 2 µM; hits give high values.
Assay [2] can be described thus: human hepatoma cell viability loss – ATP luminescence, cytotoxicity control for P. falciparum antimalarial project, primary screen (AID 2303;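 active means inhibition above 50%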;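 further: 0% = DMSO wells and 100% = digitonin-killed cells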). The note with it: HepG2 viability, 24-48 h, at 10 µM, hits give high values.
The target in assay [3] is L-lactate dehydrogenase (Plasmodium falciparum (isolate CDC / Honduras)) (UniProt Q27743). The assay can be described thus: PfLDH activity inhibition – cell lysate, 3D7 strain, counter-screen for P. falciparum growth inhibition project (AID 2304).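 Further: 0% = vehicle and 100% = reference inhibitor.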 The note with it: P. falciparum 3D7 crude extract, LDH APAD/NBT absorbance; at 2 µM; hits give high values. In general terms: Counterscreens check selectivity or assay interference.
L-lactate dehydrogenase (Plasmodium falciparum (isolate CDC / Honduras)), sequence (Q27743 whole entry, looked up): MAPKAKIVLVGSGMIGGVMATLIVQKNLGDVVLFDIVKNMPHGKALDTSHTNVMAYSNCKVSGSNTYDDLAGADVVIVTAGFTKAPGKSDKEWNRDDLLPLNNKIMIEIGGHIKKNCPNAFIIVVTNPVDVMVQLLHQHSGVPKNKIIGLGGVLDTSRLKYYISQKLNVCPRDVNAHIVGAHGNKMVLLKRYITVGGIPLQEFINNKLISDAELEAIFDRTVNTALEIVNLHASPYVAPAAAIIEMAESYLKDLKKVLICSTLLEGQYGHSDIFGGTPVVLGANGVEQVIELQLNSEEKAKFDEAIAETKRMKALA

Assay [4] is described as follows: inhibition of 3D7 malaria parasite growth – strain 3D7 (AID 2306).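 Further: 0% = DMSO wells and 100% = chloroquine plus artemisinin control wells.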 The note with it: P. falciparum 3D7 erythrocytic growth, LDH absorbance, 72 h; at 2 µM; hits give high values.
For assay [5], the target named is Calcium-dependent protein kinase 1 (Plasmodium falciparum (isolate 3D7)) (UniProt P62344). The assay can be described thus: PfCDPK1 kinase inhibitors, biochemical, TCAMS library (AID 1159585; cut-off not given, nearly all actives have IC50 up to about 0.98 µM;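 further: inhibitors leave more ATP so luminescence rises with inhibition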). The following applies: recombinant PfCDPK1, Kinase-Glo ATP depletion luminescence.
Calcium-dependent protein kinase 1 (Plasmodium falciparum (isolate 3D7)), sequence (P62344 whole entry, looked up): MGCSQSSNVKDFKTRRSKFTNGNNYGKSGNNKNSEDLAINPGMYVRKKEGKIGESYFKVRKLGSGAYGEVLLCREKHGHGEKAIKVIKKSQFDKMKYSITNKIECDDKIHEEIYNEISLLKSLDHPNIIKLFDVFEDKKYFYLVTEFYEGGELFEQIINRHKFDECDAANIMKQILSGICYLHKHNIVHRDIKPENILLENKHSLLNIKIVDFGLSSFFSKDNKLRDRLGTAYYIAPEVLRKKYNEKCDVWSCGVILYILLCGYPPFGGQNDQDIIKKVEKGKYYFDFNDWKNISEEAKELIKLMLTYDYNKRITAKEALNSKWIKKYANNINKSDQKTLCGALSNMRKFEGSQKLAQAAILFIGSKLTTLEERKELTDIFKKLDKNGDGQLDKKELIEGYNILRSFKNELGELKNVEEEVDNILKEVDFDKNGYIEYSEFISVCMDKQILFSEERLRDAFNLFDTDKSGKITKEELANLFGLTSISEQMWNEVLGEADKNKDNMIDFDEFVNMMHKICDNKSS
In assay [6] the target is Plasmodium falciparum protein kinase 6 (PK6, PF3D7_1337100) (UniProt Q8IDW1). Put plainly: PfPK6 kinase inhibitors, biochemical, TCAMS library (AID 1159586). The following applies: recombinant PfPK6, Kinase-Glo ATP depletion luminescence.
Plasmodium falciparum protein kinase 6 (PK6, PF3D7_1337100), sequence (Q8IDW1 1-305): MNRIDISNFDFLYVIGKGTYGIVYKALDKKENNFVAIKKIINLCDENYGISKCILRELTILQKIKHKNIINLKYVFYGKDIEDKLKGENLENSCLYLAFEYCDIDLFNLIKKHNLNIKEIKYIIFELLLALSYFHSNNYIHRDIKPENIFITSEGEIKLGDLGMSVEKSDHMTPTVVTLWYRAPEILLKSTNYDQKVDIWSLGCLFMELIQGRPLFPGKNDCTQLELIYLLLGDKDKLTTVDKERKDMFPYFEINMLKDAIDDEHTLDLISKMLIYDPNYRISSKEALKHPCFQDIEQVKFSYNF
The target of assay [7] is Protein kinase 7 (PK7), Plasmodium falciparum 3D7 (PF3D7_0213400) (UniProt Q7YTF7). Put plainly: inhibition of Plasmodium PK7 catalytic activity – biochemical, TCAMS antimalarial set, Kinase-Glo luminescence (AID 1159587). The following applies: recombinant PfPK7, Kinase-Glo ATP depletion luminescence. A general note: Kinase-Glo measures the ATP left after a reaction by luminescence.
Protein kinase 7 (PK7), Plasmodium falciparum 3D7 (PF3D7_0213400), sequence (Q7YTF7 1-343): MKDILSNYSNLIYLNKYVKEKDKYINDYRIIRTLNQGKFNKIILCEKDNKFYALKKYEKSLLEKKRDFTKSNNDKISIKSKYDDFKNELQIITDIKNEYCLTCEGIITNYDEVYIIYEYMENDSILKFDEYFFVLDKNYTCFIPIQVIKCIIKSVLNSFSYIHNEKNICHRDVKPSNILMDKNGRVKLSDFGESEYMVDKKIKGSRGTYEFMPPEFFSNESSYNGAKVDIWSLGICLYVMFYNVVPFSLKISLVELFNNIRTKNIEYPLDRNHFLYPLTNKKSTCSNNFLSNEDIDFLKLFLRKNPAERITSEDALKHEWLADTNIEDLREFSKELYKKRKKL

The target of assay [8] is Calcium-dependent protein kinase 4 (Plasmodium falciparum (isolate 3D7)) (UniProt Q8IBS5). The assay can be described thus: PfCDPK4 kinase inhibitors, biochemical, TCAMS library (AID 1159588; cut-off not given, nearly all actives have IC50 up to about 0.91 µM). The following applies: recombinant PfCDPK4, Kinase-Glo ATP depletion luminescence.
Calcium-dependent protein kinase 4 (Plasmodium falciparum (isolate 3D7)), sequence (Q8IBS5 whole entry, looked up): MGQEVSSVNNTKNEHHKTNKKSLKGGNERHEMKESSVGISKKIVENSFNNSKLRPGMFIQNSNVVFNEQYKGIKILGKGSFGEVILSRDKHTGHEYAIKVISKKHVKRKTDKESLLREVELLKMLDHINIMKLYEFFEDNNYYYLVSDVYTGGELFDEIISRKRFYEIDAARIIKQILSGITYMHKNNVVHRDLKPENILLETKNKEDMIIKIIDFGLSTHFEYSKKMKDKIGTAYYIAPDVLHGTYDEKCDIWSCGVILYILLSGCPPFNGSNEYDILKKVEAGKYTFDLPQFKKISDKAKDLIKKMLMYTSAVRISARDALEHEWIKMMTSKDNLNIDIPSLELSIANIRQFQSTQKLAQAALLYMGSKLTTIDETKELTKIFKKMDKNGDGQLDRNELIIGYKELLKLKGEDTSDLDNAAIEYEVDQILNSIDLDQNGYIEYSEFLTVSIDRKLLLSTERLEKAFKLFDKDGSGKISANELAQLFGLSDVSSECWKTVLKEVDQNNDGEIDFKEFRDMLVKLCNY

One may read the inhibition as the change of the read-out against control, counted positive when it falls.

Values without a mark were called inactive. For some of these results: Entries with a potency or affinity are not part of this list. Calls of active or inactive are those of the source. Unless noted, how the calls were made is not given here.

`C=CCn1c(Sc2ccc(C#N)c([N+](=O)[O-])c2)nnc1-c1cccc(Cl)c1`: the growth inhibition in assay [1] is 54% (active); in assay [4], 97% (active). For the same compound, the figures for the inhibition in assay [2] and in assay [3] were 41% and -1%, respectively. Further, the result in assay [5], in assay [6], in assay [7] and in assay [8] was inactive.

For the compound `O=C(Nc1ccc(N2CCCCC2)c(Cl)c1)c1ccco1`, the values for the growth inhibition in assay [1] and in assay [4] were 95% (active) and 96% (active), respectively. Moreover, the inhibition in assay [2] is -1%; in assay [3], -6%. The result in assay [5], in assay [6], in assay [7] and in assay [8] was inactive.

As for `CNC(=O)Cc1ccc(C(=O)Nc2cccc(-c3cccc(-c4nc5c(C)cccc5[nH]4)c3)c2)cc1`, the growth inhibition in assay [1] was 53% (active); in assay [4] it was 96% (active). Further, the results for the inhibition in assay [2] and in assay [3] were 15% and 0%, respectively. Besides, the result in assay [5], in assay [6], in assay [7] and in assay [8] was inactive.

`CCc1ccc(C2CCN(CCCCNC(=O)c3ccc(NC(=O)c4ccc(Cl)cc4)cc3)CC2)c(OC(C)=O)c1`: the growth inhibition was 100% (active) in assay [1] and 91% (active) in assay [4]. Further, the figures for the inhibition in assay [2] and in assay [3] were 48% and 0%, respectively. Moreover, the outcome in assay [5], in assay [6], in assay [7] and in assay [8] was inactive.

On to `COc1ccc(Nc2nccc(-c3ccc(NC(=O)c4cc5cc(F)ccc5[nH]4)cc3)n2)cc1`, for which the growth inhibition in assay [1] was 26%; in assay [4] it was 91% (active). Moreover, the inhibition in assay [2] is 21%; in assay [3] it was -2%. In addition, the outcome in assay [5], in assay [6], in assay [7] and in assay [8] was inactive.

As to `CC(C)C1C(O)=C(c2ccc3ccccc3c2)C(=O)N1CC1CCCCC1` (stereo not given), the growth inhibition is 43% in assay [1] and 84% (active) in assay [4]. Also, the figures for the inhibition in assay [2] and in assay [3] were 11% and -3%, respectively. Also, the outcome in assay [5], in assay [6], in assay [7] and in assay [8] was inactive.

Consider `CCOC(=O)c1ccc(NC(=O)Nc2ccc(-c3cccc(-c4nc5ccccc5[nH]4)c3)cc2)cc1`, for which the values for the growth inhibition in assay [1] and in assay [4] were 99% (active) and 101% (active), respectively. The figures for the inhibition in assay [2] and in assay [3] were 94% (active) and -4%, respectively. Further, the result in assay [5], in assay [6], in assay [7] and in assay [8] was inactive.

For `COc1ccc2nccc([C@@H](O)CN3CCC(NCCOc4cccc(C(F)(F)F)c4Cl)CC3)c2c1`, the results for the growth inhibition in assay [1] and in assay [4] were 98% (active) and 100% (active), respectively. The inhibition is 13% in assay [2] and -3% in assay [3]. In addition, the outcome in assay [5], in assay [6], in assay [7] and in assay [8] was inactive.

Take `CCCNC(=O)C1CCN(C(c2ccc(Cl)cc2)c2ccc(Cl)cc2)CC1`: the growth inhibition in assay [1] is 96% (active); in assay [4], 98% (active). In addition, the inhibition in assay [2] was 7%; in assay [3], 4%. Besides, the result in assay [5], in assay [6], in assay [7] and in assay [8] was inactive.

With `N#Cc1ccc(-c2ccc(OCC(O)CN3CCCN(Cc4cccc(O)c4Cl)CC3)cc2)cc1` (stereo not given), the growth inhibition in assay [1] was 66% (active); in assay [4], 98% (active). The inhibition in assay [2] was 3%; in assay [3], -6%. The result in assay [5], in assay [6], in assay [7] and in assay [8] was inactive.

`COc1ccc2nc3cc(Cl)ccc3c(NCCc3ccccc3)c2c1`: the growth inhibition was 82% (active) in assay [1] and 94% (active) in assay [4]. Also, the results for the inhibition in assay [2] and in assay [3] were -1% and 8%, respectively. Further, the result in assay [5], in assay [6], in assay [7] and in assay [8] was inactive.

As to `Fc1cccc(COc2ccc(Nc3ncnc4ccc(-c5nnc(C(F)(F)F)o5)cc34)cc2Cl)c1`, the growth inhibition in assay [1] is 77% (active); in assay [4], 101% (active). Also, the inhibition in assay [2] was 14%; in assay [3], 5%. For the same compound, the result in assay [5], in assay [6], in assay [7] and in assay [8] was inactive.

As to `c1ccc(CN2CCC(NCc3ccccc3-c3cccc(CNC4CCCC4)c3)CC2)cc1`, the growth inhibition in assay [1] is 59% (active); in assay [4] it was 101% (active). The values for the inhibition in assay [2] and in assay [3] were 35% and 6%, respectively. The outcome in assay [5], in assay [6], in assay [7] and in assay [8] was inactive.

Regarding `Cc1nc(N)nc(N)c1OCCCOc1cccc(Cl)c1Cl`, the figures for the growth inhibition in assay [1] and in assay [4] were 95% (active) and 93% (active), respectively. Also, the inhibition in assay [2] was 59% (active); in assay [3], -2%. Besides, the result in assay [5], in assay [6], in assay [7] and in assay [8] was inactive.

With `CC(C)N=C(N)NN=Cc1ccc(Cl)c(Cl)c1`, the results for the growth inhibition in assay [1] and in assay [4] were 12% and 101% (active), respectively. Besides, the inhibition in assay [2] is -8%; in assay [3] it was -2%. Further, the result in assay [5], in assay [6], in assay [7] and in assay [8] was inactive.

As to `Clc1cccc(Nc2ccc3c(N4CCCCC4)ncnc3n2)c1`, the figures for the growth inhibition in assay [1] and in assay [4] were 93% (active) and 97% (active), respectively. For the same compound, the inhibition in assay [2] is 54% (active); in assay [3] it was 0%. In addition, the outcome in assay [5], in assay [6], in assay [7] and in assay [8] was inactive.

As for `COc1ccc(C(C(=O)NC2CCN(C[C@H](O)c3ccnc4ccc(OC)cc34)CC2)N2CCc3ccccc3C2)cc1` (stereo not given in full), the growth inhibition in assay [1] is 30%; in assay [4], 96% (active). Also, the inhibition in assay [2] is 19%; in assay [3], -3%. In addition, the result in assay [5], in assay [6], in assay [7] and in assay [8] was inactive.

With `CN(C)CCCNc1ccnc2cc(Cl)ccc12`, the growth inhibition in assay [1] and in assay [4] was 100% (active) each time. The results for the inhibition in assay [2] and in assay [3] were 10% and 4%, respectively. Moreover, the result in assay [5], in assay [6], in assay [7] and in assay [8] was inactive.

Turning to `C[C@H](Nc1c(Nc2ccc3[nH]ccc3c2)c(=O)c1=O)C1CCCCC1`, the figures for the growth inhibition in assay [1] and in assay [4] were 11% and 96% (active), respectively. Besides, the inhibition in assay [2] was 7%; in assay [3], 6%. The outcome in assay [5], in assay [6], in assay [7] and in assay [8] was inactive.

In the case of `CCc1ccc(NC(=O)c2cccc(CN3CCCN(CC4CCCCC4)CC3)c2)cc1`, the growth inhibition in assay [1] is 41%; in assay [4], 85% (active). The inhibition was 62% (active) in assay [2] and 4% in assay [3]. For the same compound, the outcome in assay [5], in assay [6], in assay [7] and in assay [8] was inactive.
